Only some compounds are listed: those with a hit (about 3.1% of all), similar ones and a draw of the others.
TWEAK Fn14 block: inhibitors of TWEAK-Fn14 interaction signaling | TWEAK-stimulated Fn14 reporter cells, luciferase luminescence, 8 h | AID 1159606 | 2% of 360,000 active | inhibition, % at 10 µM; in the data active = inhibition above about 50%
PAX8 inh HTS: lowers PAX8-driven luciferase in RMG-I cells | RMG-I TPO-luciferase reporter, SteadyGlo, 24 h | inhibition, % at 12.6 µM | 1.2% of 360,000 active | AID 652154;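 active = mean replicate inhibition at least 60% with every replicate also reaching 60%; inconclusive = only one of the two criteria is met; inactive = mean below 60% and not all replicates reaching 60%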;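 note: luciferase light reporting Pax8 driven TPO promoter activity; plate controls were median of neutral control wells for no effect and mitoxantrone controls for full effect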
TROY NFkB inh: inhibitors of TROY-dependent NF-kB signaling. inhibition, % at 10 µM. Q293 LMP1-TROYcd NF-kB luciferase reporter, 4 h. AID 1347056. 0.98% of 360,000 active;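 active = compounds whose plate-normalised and pattern-corrected inhibition of the luciferase reporter signal at the single screening dose is 50% or more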
LGR2 antag: Drosophila LGR2 receptor signaling inhibition. 0.35% of 380,000 active. inhibition, % at 9.99 µM. HEK293 LGR2, CRE-luciferase, bursicon-stimulated, 4 h;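 active = drop in luminescence signal, shown as inhibition above about 50% in the replicate tests, limit read from the data, passing the limit was not always enough; inconclusive = probably only some replicates passing the limit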;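 note: agonist challenge used bursicon conditioned medium at about half maximal strength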
EWS-Fli inh: blocks EWS/Fli oncoprotein-driven transcription. A673 NR0B1-luciferase reporter, viability-normalised. inhibition, % at 12.6 µM. 0.67% of 350,000 active;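 active = mean inhibition of at least 50% after viability correction, with every replicate also passing that limit; inconclusive = mean reaches 50% but only one of two replicates passes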;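 note: firefly luciferase signal divided by Alamar Blue viability fluorescence both relative to DMSO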
EBV LMP1 NFkB: Epstein-Barr LMP1 NF-kappaB reporter inhibition. LMP1-induced NF-kappaB luciferase reporter cells, luminescence. inhibition, % at 12.5 µM. 0.69% of 350,000 active. AID 504558; in the data active = inhibition above about 41%; inconclusive = no clear call, values can overlap the other calls;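 note: 0% = neutral control wells and 100% = reference inhibitor control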
The depositor's hits bear a star; ? = inconclusive; . = no result given.

SMILES	TWEAK Fn14 block	PAX8 inh HTS	TROY NFkB inh	LGR2 antag	EWS-Fli inh	EBV LMP1 NFkB
Cc1oc(-c2ccccc2)nc1CSc1nc2c(c(=O)[nH]1)CCC2	1	13	44	0	6	-2
CCCN(C)C[C@H]1OCCCC[C@H](C)Oc2ccc(NC(=O)Nc3ccc(C(F)(F)F)cc3)cc2C(=O)N([C@@H](C)CO)C[C@H]1C	.	54	.	21	1	.
CC(=O)NNc1ncnc2c1cnn2-c1ccc(C)cc1	30	-51	14	-8	-29	-13
Cc1ccc(S(=O)(=O)N(C)C[C@@H]2OCCCC[C@H](C)Oc3ccc(NC(=O)Nc4ccc(F)cc4)cc3C(=O)N([C@H](C)CO)C[C@H]2C)cc1	2	64*	16	6	14	-6
COc1cc(C(=O)NC(=S)N(CCc2ccccc2)CCc2ccccc2)cc(OC)c1OC	38	75*	70*	16	.	26
O=C(NC(NC(=S)Nc1c(Cl)cccc1Cl)C(Cl)(Cl)Cl)c1cccc([N+](=O)[O-])c1 (stereo not drawn)	60*	35	45	11	.	-9
O=C(Nc1nc2c(Br)cc(Br)cc2c(=O)s1)c1ccco1	62*	8	4	2	-5	-4
Cc1ccc(S(=O)(=O)N(C)C[C@H]2Oc3cc(C#Cc4ccncc4)ccc3S(=O)(=O)N([C@@H](C)CO)C[C@@H]2C)cc1	.	103*	.	-11	22	.
COc1ccc(S(=O)(=O)N(C)C[C@@H]2OCCCC[C@H](C)Oc3ccc(NC(=O)c4ccccc4)cc3C(=O)N([C@H](C)CO)C[C@H]2C)cc1	.	4	.	-4	16	.
Cc1noc(C)c1NC(=O)N(C)C[C@@H]1Oc2ncc(C#CC(C)C)cc2C(=O)N([C@@H](C)CO)C[C@H]1C	.	.	.	-3	-4	.
CC(=O)/C(N=Nc1ccc2c(c1)OCCO2)=C(\C)O	77*	-3	27	13	-16	-1
Cc1ccc(/C=N/Nc2nc(C(C)(C)C)cs2)o1	-22	-118	9	-52	-98	-23
N#Cc1c(NCCN)nc(-c2ccco2)c2c1CCCC2	-24	.	-3	.	.	78*
CC(=O)Nc1ccccc1OCC(=O)c1cc(C)n(Cc2cccs2)c1C	64*	-149	36	.	.	-20
Nc1ncnc2c1C(c1ccccc1)c1c(ccc3ccccc13)O2 (stereo not drawn)	-76	19	57*	1	20	-39
COc1ccc(S(=O)(=O)Nc2ccc3c(c2)C(=O)N([C@@H](C)CO)C[C@@H](C)[C@H](CN(C)Cc2ccc(Oc4ccccc4)cc2)O3)cc1	.	36	.	-14	28	.
O=C(Nc1cc(S(=O)(=O)N2CCOCC2)ccc1O)c1ccc(S(=O)(=O)N2CCCCC2)cc1	0	8	2	-10	9	-1
Cc1cc(C)c(C#N)c(SCc2ccc(F)cc2)n1	-17	12	-15	-12	-5	2
Cc1ccc(N(C)C(=O)C2CCCN2S(=O)(=O)c2ccc3c(c2)n(C)c(=O)c(=O)n3C)cc1 (stereo not drawn)	66*	13	-5	-3	1	3
C[C@H](CO)N1C[C@H](C)[C@H](CN(C)C(=O)NC2CCCCC2)Oc2cc(C#Cc3cccc(F)c3)ccc2S1(=O)=O	.	84*	.	38	29	.
CCn1c(Oc2ccccc2F)nc2c1c(=O)n(C)c(=O)n2C	73*	-4	30	7	-3	14
COC(=O)CCC(=O)Nc1cc(Cl)cc(Cl)c1	10	70*	-1	36	-3	-7
COC(=O)c1ccc(COc2ccccc2/C=C(\C#N)C(=O)Nc2c(C)cc(C)cc2C)cc1	68*	29	20	45	25	15
O=C(C1CCCCC1)N1CC2(C1)[C@H](c1ccccc1)[C@H](CO)N2Cc1ccc(Cl)cc1	.	.	.	6	-4	.
COC(=O)c1cccc(CSc2nc3ccccc3[nH]2)c1	2	-37	-28	-102	59*	-16
SMILES	TWEAK Fn14 block	PAX8 inh HTS	TROY NFkB inh	LGR2 antag	EWS-Fli inh	EBV LMP1 NFkB
C[C@H](CO)N1C[C@H](C)[C@@H](CN(C)S(=O)(=O)c2cn(C)cn2)Oc2ccc(NC(=O)Nc3ccc(C(F)(F)F)cc3)cc2CC1=O	.	4	.	12	45	.
COC(=O)c1ccc(/C=N/Nc2nc(C)c(C)s2)cc1	-51	-114	-31	.	-102	-43
CCOc1ccc(CN(C)CC(=O)Nc2cc(C)c(C)cc2[N+](=O)[O-])cc1	44	-9	67*	-5	-5	1
O=C(c1ccccc1)c1coc2c1C(=O)c1ccccc1C2=O	68*	10	33	-5	-36	-16
CSc1nc(-c2cccs2)c(C#N)c(=O)[nH]1	-22	-9	-1	-17	1	-1
CCOC(=O)N1CCN(Cc2cc(Cl)c3cccnc3c2O)CC1	.	78*	.	2	32	.
C[C@@H]1CN([C@H](C)CO)C(=O)Cc2cc(NC(=O)CCC(F)(F)F)ccc2O[C@@H]1CN(C)Cc1ccc(Cl)c(Cl)c1	.	.	.	14	-3	.
COC1C=CC=C(C)C(=O)NC2=CC(=O)C(N)=C(CC(C)CC(OC)C(O)C(C)C=C(C)C1OC(N)=O)C2=O (stereo not drawn)	70*	41	18	50	3	72*
Cc1c2ccncc2cc2c1[nH]c1ccccc12	43	-28	15	-3	4	-24
CCC(=O)N1CC(=O)N2[C@H](CO)[C@H](c3ccc(C#CCc4ccccc4)cc3)[C@@H]2C1	.	.	.	-20	.	.
COc1cc(OC)cc(-c2nc3ccccc3s2)c1	-30	.	-62	-41	.	-34
C[C@H](CO)N1C[C@H](C)[C@@H](CN(C)Cc2ccc(C(F)(F)F)cc2)OCCCC[C@H](C)Oc2ccc(NS(=O)(=O)c3ccc(Cl)cc3)cc2C1=O	.	99*	.	29	19	.
Cc1ccc(N=C2C(=O)Nc3ccccc32)cc1	-7	7	-47	-4	32	6
C[C@@H]1CN([C@@H](C)CO)C(=O)Cc2cc(NC(=O)Nc3ccc(F)cc3)ccc2O[C@H]1CN(C)Cc1ccc(C(=O)O)cc1	.	0	.	3	1	.
CNC(=O)OCc1nc(SSC(C)(C)C)n(C)c1COC(=O)NC	89*	20	-8	-5	67*	13
NC(=S)N=Nc1c(O)[nH]c2ccccc12	2	8	-23	-15	.	-2
Cc1cc2c(cc1C)CSC(c1ccccc1O)SC2	42	.	11	.	.	-12
C[C@H](CO)N1C[C@H](C)[C@@H](CN(C)C(=O)Nc2cccc3ccccc23)Oc2ccc(NC(=O)Nc3ccc4c(c3)OCO4)cc2CC1=O	.	74*	.	-8	12	.
Cc1nc2ccccc2c(=O)n1Cc1ccco1	1	-8	-1	3	-1	.
